Measurements from PubChem BioAssay (Tox21).
Records with an inconclusive call do not appear. Entries that show only a call come without a potency. Active and inactive are the calls of the source. Calls come from the whole dose curve; as a rule, active = well fitted cell-killing curve with a large enough effect in the repeat runs; inconclusive = weak or mixed curves, or effect the other way; inactive = no such curve, though single readings can be large or run the other way.

assay: Caspase-3/7 induction in CHO-K1 cells by small molecules, qHTS cell viability counter screen (AID 1346979); conditions: CellTiter-Fluor fluorescence, 17 h; series mostly up to 92.4 µM; note: nearly all actives have a fitted effect of over 35% in size
Method in brief: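 Viability readout by fluorescence (CellTiter-Fluor) on wild-type CHO-K1 cells exposed for 16hr at 37C and 5% CO2 to compounds delivered in DMSO; reagent incubated 1hr before reading.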
Potency is the fitted concentration of half-maximal effect.

Row | SMILES | Potency
1 | CCOP(=S)(OCC)Oc1cc(C)nc(N(CC)CC)n1 | inactive
2 | Cc1ccc([N+](=O)[O-])[c]2c1[O][Hg]2 | 1680 nM (active)
3 | CC(=O)[O][Sn]([c]1ccccc1)([c]1ccccc1)[c]1ccccc1 | 154 nM (active)
4 | C=C(C)C(=O)[O][Sn]([CH2]CCC)([CH2]CCC)[CH2]CCC | 306 nM (active)
5 | CNC(=O)/C=C(\C)OP(=O)(OC)OC | inactive
6 | CC(C)C(Nc1ccc(C(F)(F)F)cc1Cl)C(=O)OC(C#N)c1cccc(Oc2ccccc2)c1 (centres undefined) | inactive
7 | N#Cc1ccc(N(CC(N)=O)CC(F)(F)F)cc1C(F)(F)F | inactive
8 | O=C(O)CCCCCCNC1c2ccccc2CCc2ccccc21 | inactive
9 | C=CC(=O)[O][Sn]([CH2]CCC)([CH2]CCC)[CH2]CCC | 686 nM (active)
10 | NC(=O)C(Cl)Cl | inactive
11 | Cc1cccc(Cc2cnc[nH]2)c1C | inactive
12 | N#CSCc1ccccc1 | inactive
13 | CCOP(=O)(OCC)Oc1cc(C)nc(C(C)C)n1 | inactive
14 | OCC(Br)CBr (centres undefined) | inactive
15 | N#CCCl | inactive
16 | C=CC(=C)C | inactive
17 | CCn1cc[n+](C)c1 (tested in a mixture with another compound) | inactive
18 | CC(=O)[O][Pb]([c]1ccccc1)([c]1ccccc1)[c]1ccccc1 | 386 nM (active)
19 | CCCCc1ccccc1 | inactive
20 | CCNS(=O)(=O)C(F)(F)C(F)(F)C(F)(F)C(F)(F)C(F)(F)C(F)(F)C(F)(F)C(F)(F)F | inactive

Row | SMILES | Potency
21 | Oc1ccc(Cl)c(Cl)c1 | 67500 nM (active)
22 | O=C(Nc1ccc(F)cc1F)c1cccnc1Oc1cccc(C(F)(F)F)c1 | inactive
23 | ClC1(Cl)C2(Cl)C3(Cl)C4(Cl)C(Cl)(Cl)C5(Cl)C3(Cl)C1(Cl)C5(Cl)C24Cl (centres undefined) | inactive
24 | CC(C)=CCN1CC[C@@]2(C)c3cc(O)ccc3C[C@@H]1[C@@H]2C | inactive
25 | CC1CN1 (centres undefined) | inactive
26 | CC(C)c1c(CN(C)C(C)Cc2ccccc2)n(C)n(-c2ccccc2)c1=O (centres undefined) | inactive
27 | Cc1nn(-c2cc(NS(C)(=O)=O)c(Cl)cc2Cl)c(=O)n1C(F)F | inactive
28 | CCC[CH2][Sn]([CH2]CCC)([CH2]CCC)[CH2]CCC | 9690 nM (active)
29 | O=S1(=O)OCC2C(CO1)C1(Cl)C(Cl)=C(Cl)C2(Cl)C1(Cl)Cl (centres undefined) | 48600 nM (active)
30 | C[C@]12C/C(=C/O)C(=O)C[C@@H]1CC[C@@H]1[C@@H]2CC[C@@]2(C)[C@H]1CC[C@]2(C)O | 43700 nM (active)
31 | [Cl][Hg][c]1ccccc1 | 486 nM (active)
32 | CCCCCON=O | inactive
33 | ClC(Cl)C(Cl)(Cl)Cl | inactive
34 | COC(=O)/C=C(\C)OP(=O)(OC)OC | inactive
35 | CCCCC(CC)COC(=O)c1ccccc1C(=O)OCC(CC)CCCC (centres undefined) | inactive
36 | O=C(Cl)c1ccccc1F | inactive
37 | CC1(C)[C@H](/C=C2\CCSC2=O)[C@@H]1C(=O)OCc1coc(Cc2ccccc2)c1 | 61100 nM (active)
38 | CCCCN(CCCC)C(=S)S | inactive
39 | CCCN | inactive
